In PubChem BioAssay:
Active and inactive are the calls of the source. Cut-off read from the data, not from the text of the source: active = fold change permeability below about 0.7 or above about 1.3; inactive = in between.

Assay: compounds altering in vitro BBB leakiness – cell-based, FITC-avidin fluorescence, HTS, primary screen (AID 1963498); note: test concentration not given here
Settings: brain endothelial barrier, actives lie on both sides
In the case of `CCN1CCCC1CNC(=O)c1cc(S(N)(=O)=O)ccc1OC` (stereo not given), the fold change permeability was 0.7 (active).
With `Cc1c(C(=O)N2CCOc3ccc(-c4ccc(N)nc4)cc3C2)ccc(S(C)(=O)=O)c1F` the fold change permeability was 1.2 (inactive).
With `Nc1ncnc2c1c(-c1ccc(Oc3ccccc3)cc1)cn2C1CCCC1` the fold change permeability was 1.6 (active).
In the case of `Cc1ncc(-c2c[nH]c3ccccc23)o1`, the fold change permeability was 1.2 (inactive).
In the case of `CC(CCc1ccc(O)cc1)NCCc1ccc(O)c(O)c1` (stereo not given), the fold change permeability was 1.2 (inactive).
With `CCCN(CCC)C(=O)C(CCC(=O)O)NC(=O)c1ccccc1` (stereo not given) the fold change permeability was 0.7 (active).
For `O=C1c2ccccc2C(=O)c2c(NCCc3ccc(O)cc3)ccc(NCCc3ccc(O)cc3)c21`, the fold change permeability was 1.1 (inactive).
With `COc1cc(NS(C)(=O)=O)ccc1Nc1c2ccccc2nc2ccccc12` the fold change permeability was 1.2 (inactive).
With `O=C1OC(=O)C2C3CCC(O3)C12` (stereo not given) the fold change permeability was 0.9 (inactive).
For `CN(C)CCOC(=O)COc1ccc(Cl)cc1`, the fold change permeability was 0.9 (inactive).
With `CC(C)(CN1C(=O)C(Cl)=C(Cl)C1=O)CN1C(=O)C(Cl)=C(Cl)C1=O` the fold change permeability was 1.1 (inactive).
With `NCCCCN=C(N)N` the fold change permeability was 1.3 (active).
For `CCCn1c(=O)c2[nH]c(-c3ccc(S(=O)(=O)O)cc3)nc2n(CCC)c1=O`, the fold change permeability was 1.1 (inactive).
With `Oc1cc2c(c(Cl)c1O)CCNCC2c1ccccc1` (stereo not given) the fold change permeability was 1.6 (active).
With `COc1ccc(Oc2c(Cl)cnn(C3c4ccccc4-c4ccccc43)c2=O)cc1` the fold change permeability was 1.4 (active).
In the case of `N[C@@H](Cc1c[nH]c2ccc(O)cc12)C(=O)O`, the fold change permeability was 1 (inactive).
For `O=C(c1ccc(F)cc1)C1CCN(CCn2c(=O)[nH]c3ccccc3c2=O)CC1`, the fold change permeability was 1.2 (inactive).
With `CC(C)(C=O)Cc1cc(C(C)(C)C)c(O)c(C(C)(C)C)c1` the fold change permeability was 1.2 (inactive).
For `O=c1[nH]ccc2c(O)cccc12`, the fold change permeability was 2.2 (active).
For `CN1C(=O)CC[C@H]1c1cccnc1`, the fold change permeability was 0.9 (inactive).
In the case of `CC(=O)[C@H]1CCC2C3CC=C4C[C@@H](OS(=O)(=O)O)CC[C@]4(C)C3CC[C@@]21C` (stereo not given in full), the fold change permeability was 1 (inactive).
In the case of `N#CSCC(=O)c1ccc(O)c(O)c1`, the fold change permeability was 1.1 (inactive).
With `CN(C)c1nc(N(C)C)nc(N(C)C)n1` the fold change permeability was 1.1 (inactive).
For `O=S(=O)(c1cccc2c(I)cccc12)N1CCCNCC1`, the fold change permeability was 0.9 (inactive).
For `COc1cc(C(O)C(=O)O)ccc1O` (stereo not given), the fold change permeability was 1 (inactive).
In the case of `O=C1/C(=C/c2cccs2)CC/C1=C\c1cccs1`, the fold change permeability was 1.6 (active).
In the case of `Cc1ccc(/C=N\NC(=O)c2n[nH]c3c2CCCC3)cc1`, the fold change permeability was 1.1 (inactive).
For `O=C(CCCCCN1CCN(c2ccccc2-c2ccccc2)CC1)NC1CCCc2ccccc21` (stereo not given), the fold change permeability was 1.1 (inactive).
For `CC(=O)SCC[N+](C)(C)C`, the fold change permeability was 0.8 (inactive).
For `c1ccc(CN2CCC3(CCCc4ccccc43)CC2)cc1`, the fold change permeability was 1.6 (active).
In the case of `CC(=O)[C@@]1(O)CC[C@H]2[C@@H]3CCC4=CC(=O)CC[C@]4(C)[C@H]3CC[C@@]21C`, the fold change permeability was 1 (inactive).
With `Cn1ccc2cc(NC(=O)Nc3cccnc3)ccc21` the fold change permeability was 1.2 (inactive).
For `CN(C)CCC=C1c2ccccc2CCc2ccccc21`, the fold change permeability was 1.1 (inactive).
With `O=c1c(O)c(-c2cc(O)c(O)c(O)c2)oc2cc(O)cc(O)c12` the fold change permeability was 0.7 (active).
With `N[C@H](CO)C(=O)O` the fold change permeability was 0.8 (inactive).
In the case of `NC(=O)c1ccc(OCCCN2C[C@H]3CCC[C@H]3C2)cc1`, the fold change permeability was 0.8 (inactive).
In the case of `Nc1nc2c(ncn2[C@@H]2O[C@H](CO)[C@@H](O)[C@@H]2O)c(=O)[nH]1`, the fold change permeability was 2.1 (active).
With `CCCC(=O)NCCc1csc(-c2ccc(Cl)cc2)n1` the fold change permeability was 1.5 (active).
In the case of `CCCC[C@@]1(C2CCCC2)Cc2cc(OCC(=O)O)c(Cl)c(Cl)c2C1=O`, the fold change permeability was 1.6 (active).
With `NC[C@@H]1O[C@H](C23CC4CC(CC(C4)C2)C3)Cc2c1ccc(O)c2O` the fold change permeability was 1.1 (inactive).
